Source: PubChem
Hits are enriched below; roughly 1.6% of the tested compounds scored in any of these assays.
m5-HT2A agonist: mouse HTR2A agonism via beta-arrestin recruitment | AID 624169 | P35363 | CHO-K1 mHTR2A beta-arrestin complementation, luminescence; percent of 30 µM serotonin response | actives 0.66% (n = 360,000) | activation, % at 7.6 µM;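 active = activation above a run cutoff, the mean activation of all tested compounds plus 3 SD, cut at about 14% in these data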
Target sequence (P35363 whole entry, looked up): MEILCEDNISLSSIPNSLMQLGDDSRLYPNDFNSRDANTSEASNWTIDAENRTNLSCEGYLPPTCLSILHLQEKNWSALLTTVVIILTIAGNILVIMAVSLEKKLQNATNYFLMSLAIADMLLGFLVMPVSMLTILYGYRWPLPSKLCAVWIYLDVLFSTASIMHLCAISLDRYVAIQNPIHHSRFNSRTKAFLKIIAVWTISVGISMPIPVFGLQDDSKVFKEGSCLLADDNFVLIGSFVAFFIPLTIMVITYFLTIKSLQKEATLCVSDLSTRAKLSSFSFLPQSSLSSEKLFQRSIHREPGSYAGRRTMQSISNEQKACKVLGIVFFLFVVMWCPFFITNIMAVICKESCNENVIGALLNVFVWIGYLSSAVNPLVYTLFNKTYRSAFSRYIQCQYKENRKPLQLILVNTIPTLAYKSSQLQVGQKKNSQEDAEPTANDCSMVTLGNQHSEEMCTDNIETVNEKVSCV
OPRM1-OPRD1 ag: agonists of human mu-delta opioid receptor heterodimerization | actives 0.3% (n = 340,000) | P35372+P41143 | cells, OPRM1-OPRD1 heterodimerization, luminescence | activation, % at 9.3 µM; in the data active = activation above about 18%
HTR5A ag ctr: HTR5A agonism, opioid heterodimer counter-screen; P47898; HTR5A agonist assay, luminescence, cell-based; activation, % at 9.3 µM; actives 0.61% (n = 340,000); AID 504692; in the data active = activation mostly above about 9.5%, no sharp cut-off; inactive = mostly below about 7.6%
MOR-DOR inv ag: inverse agonist of human OPRM1-OPRD1 heterodimerization; P35372+P41143; cell-based MOR-DOR heterodimer luminescence, inverse agonism; inhibition, % at 9.3 µM; actives 0.21% (n = 340,000); AID 504357; in the data active = inhibition above about 22%, passing the limit was not always enough
HTR5A inv ctr: counter-screen for OPRM1-OPRD1 inverse agonists: human HTR5A inverse agonism; AID 504634; HTR5A cell line, luminescence; actives 0.083% (n = 340,000); P47898; inhibition, % at 9.3 µM; in the data active = inhibition mostly above about 23%, no sharp cut-off; inactive = mostly below about 18%
Hits are given with their value; i = inactive; nt = no result given.

SMILES	m5-HT2A agonist	OPRM1-OPRD1 ag	HTR5A ag ctr	MOR-DOR inv ag	HTR5A inv ctr
COc1ccc2[nH]cc(CCNC(=O)c3ccc4ccccc4n3)c2c1	i	i	14	i	i
CCCC(=O)NC1=C(C#N)C2(CCCC2)Cc2ccccc21	i	i	11	i	i
C=C(C)c1cccc(C(C)(C)NC(=O)Nc2ncccn2)c1	i	i	i	i	i
N#Cc1ccc(CN2CCN(C(=O)c3ccc(S(=O)(=O)NCc4ccco4)cc3)CC2)cc1	i	i	11.6	i	i
Cc1cccc(OCC(=O)NCC(=O)N/N=C/c2ccccc2)c1	i	i	10.0	i	i
Cc1ccc(OCC(=O)N2CCN(c3nnc(-c4ccccc4)c4ccccc34)CC2)cc1	i	i	9.0	i	i
COc1ccc(S(=O)(=O)N2CCCC2CNC(=O)c2cccc(OC)c2)cc1 (stereo not drawn)	i	i	i	i	i
COc1ccc(N(CC(=O)NCCc2ccc(OC)c(OC)c2)S(=O)(=O)c2ccc(OC)c(OC)c2)cc1	i	i	i	i	i
CC(Cc1cccs1)NC(=O)CCCn1nnnc1CN1CCOCC1 (stereo not drawn)	i	i	i	i	i
COc1ccc2[nH]c3c(c2c1)CCN1C(=O)C(CC(=O)NCC24CC5CC(CC(C5)C2)C4)C[C@H](C(=O)N2CCOCC2)[C@@]31CCC1CCCC1 (stereo partly drawn)	i	i	4.4	i	i
O=C(Nc1cc(Cl)cc(Cl)c1)c1ccno1	i	i	i	i	i
CCOC(=O)c1c(-c2ccc(C)o2)csc1NC(=O)COC(=O)c1cccs1	i	i	11	i	i
CCOC(=O)Cn1c(COc2ccccc2OC)[n+](C)c2ccccc21	i	nt	nt	nt	nt
COc1cccc(N2CCN(C(=S)NCc3ccco3)CC2)c1	i	i	13	i	i
CC(NCC(O)COc1ccccc1)C1COc2ccccc2O1 (stereo not drawn)	i	i	11.6	i	i
O=C(COc1cccc(C(F)(F)F)c1)NCC(c1ccco1)N1CCCCC1 (stereo not drawn)	i	i	i	i	i
CC(C)NC(=O)CCNC(=O)c1ccc(F)cc1	i	i	i	i	i
Cc1ccc2nc(N3CCOCC3)c(C=O)cc2c1	i	i	i	i	i
O=C(CN(CC1CCCO1)C(=O)CNS(=O)(=O)c1ccc(Cl)cc1)NCC1CCCO1 (stereo not drawn)	i	i	i	i	i
COc1ccc(Cl)cc1NC(=O)COC(=O)C1=NNC(=O)CC1	i	i	i	i	i
C/C(=N\NS(=O)(=O)c1ccc(C)cc1)c1ccc(Br)s1	i	i	i	i	i
CN1C2CCC1CC(OC(=O)C(CO)c1ccccc1)C2 (stereo not drawn)	i	i	i	i	i
CSc1ccccc1NC(=O)c1cc(-c2cccnc2)nc2ccc(Br)cc12	i	i	13	i	i
COC(=O)c1ccc(NC(=O)C2CCCN(S(=O)(=O)c3cnc[nH]3)C2)cc1 (stereo not drawn)	17.4	i	i	i	i
Cc1ccc(Cl)cc1N1CCN(C(=O)c2noc(C)c2[N+](=O)[O-])CC1	i	i	10	i	i
SMILES	m5-HT2A agonist	OPRM1-OPRD1 ag	HTR5A ag ctr	MOR-DOR inv ag	HTR5A inv ctr
OCC1(CCc2ccccc2)CCN(Cc2cc(Cl)ccc2O)CC1	i	i	i	i	i
CC1CCc2c(sc3nc(C(C)(C)C)nc(N4CCN(C(=O)CCl)CC4)c23)C1 (stereo not drawn)	i	71.7	45.6	i	i
CCOC(=O)N1CCC(N(CCOC)C(=O)Nc2ccc(CC)cc2)CC1	i	i	i	i	i
COc1ccc(CNC(=S)NNC(=O)c2cc3ccccc3o2)cc1	i	i	i	i	i
COc1ccc(NC(=O)Nc2cccc(C(F)(F)F)c2)cn1	i	i	12.9	i	i
Cc1cccc(NC(=S)N/N=C/c2ccc(Cl)c([N+](=O)[O-])c2)c1	i	i	9.3	i	i
COC(=O)c1c(NC(=O)CSc2ncn[nH]2)sc(C)c1C	i	i	12.7	i	i
O=C1Nc2ccccc2C1=Nc1ccc(Br)cc1	i	i	i	55	i
CC[C@]12c3[nH]c4cc(-c5ccco5)ccc4c3CCN1C(=O)[C@@H](CC(=O)NCc1ccco1)C[C@@H]2C(=O)N1CCN(C(=O)C2CC2)CC1	i	i	4.4	i	i
COCC(C)n1c(C)cc(C(=O)COC(=O)c2c(C)nn(-c3ccccc3)c2C)c1C (stereo not drawn)	i	i	10	i	i
COC(=O)c1sc(N)c(C(=O)OC)c1COC(=O)c1c(C)noc1C	i	i	i	46	46
O=Cc1s/c(=N\S(=O)(=O)c2ccccc2)n(CCCCl)c1Cl	i	i	i	34	i
CC1(C(=O)NCc2ccc(F)c(F)c2)Cc2c(-c3ccccc3)ccnc2O1 (stereo not drawn)	i	nt	nt	nt	nt
Cc1cc(C)n2nc(NCc3cccc(Br)c3)nc2n1	i	i	12	i	i
O=C(O)c1cc(S(=O)(=O)N2CCCCC2)ccc1Cl	i	i	i	i	i
O=C(NC1CCCC1)C(c1ccncc1)N(C(=O)c1csnn1)c1cccc(F)c1 (stereo not drawn)	i	i	i	i	i
Cc1ccc(NNC(=O)c2snnc2C)cc1Cl	i	i	i	i	i
CCOc1ccccc1N1CCN(Cc2cn[nH]c2-c2ccc(F)cc2)CC1	i	i	14	i	i
CC1O[C@@H](OCC2O[C@@H](Oc3cc(O)c4c(c3)OC(c3ccc(O)cc3)CC4=O)[C@H](O)[C@@H](O)[C@@H]2O)[C@H](O)[C@H](O)[C@H]1O (stereo partly drawn)	i	i	i	i	i
Cc1cc(C)cc(NC(=O)c2cccc3c2C(=O)N(C2CCCCC2)C3)c1	i	i	i	i	i
COc1cccc(NC(=O)Nc2nc(-c3ccc(OC)c(OC)c3)cs2)c1	i	29	25	i	i
CCOCC(=O)Nc1nc2ccc(OCC)cc2s1	i	i	i	i	i
Cc1cc(C(=O)Nc2cccnc2)on1	15	i	i	i	i
COC(=O)C(NS(=O)(=O)c1ccccc1Br)C(C)C (stereo not drawn)	i	i	14	i	i
Cc1ccc(C(=O)N(Cc2cccs2)C2CCS(=O)(=O)C2)cc1 (stereo not drawn)	i	i	i	i	i
SMILES	m5-HT2A agonist	OPRM1-OPRD1 ag	HTR5A ag ctr	MOR-DOR inv ag	HTR5A inv ctr
Cc1cc(C)n(-c2ccc(C(=O)OCC(=O)Nc3ccccc3F)cc2)n1	i	i	i	i	i
CCOC(=O)C1CCN(c2ccc([N+](=O)[O-])cc2)CC1	i	i	13	i	i
CCC1Oc2ccccc2N(CC(=O)N2CC(C)CC(C)C2)C1=O (stereo not drawn)	i	nt	nt	nt	nt
O=C1C=CC2(C=C1)O[C@H](Cc1ccccc1)[C@@H](Cc1ccccc1)O2	i	i	i	i	i
CCSc1ccc([C@@H]2[C@@H]3C(=O)N(CC)C(=O)[C@@H]3[C@]3(C(=O)OC)CCCCN23)cc1	i	i	i	i	i
CCOCCCNc1nc2c(C)cccn2c(=O)c1/C=C1\SC(=S)N(C(C)CC)C1=O (stereo not drawn)	i	18	i	i	i
CC(C)(C)CC(=O)N1CCC(c2nc3c(nnn3Cc3c(F)cccc3Cl)c(=O)[nH]2)CC1	i	i	11	i	i
COc1ccc(CC(=O)Nc2cccc(-c3nnc(-c4ccc(C)cc4)o3)c2)cc1OC	i	20	17	i	i
O=c1c2c(n3cnnc3n1-c1ccccc1)-c1ccccc1CC21CCCC1	i	i	13	i	i
